# Data: PubChem BioAssay AID1508600 (Functional Genomics Laboratory (NCATS/FGL), 2020)
# Among all 53,000 sequences or so, about 3,700 (7%) were called active. Only a selection was taken, and actives are over-represented in it overall. Unmarked numbers belong to inactive results.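 Rule for the calls: active = gene knockdowns whose robust z-score for IL-1 alpha signal is at least 2 or at most -2, so actives lie on both sides; inactive = the rest.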
# Assay: Components of the Cytosolic LPS Sensing Pathway: Gene Identification via Genome-wide siRNA Screen;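 note: robust z of the log signal after scaling to non-targeting control siRNA wells of the plate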
# Settings: RAW264.7 macrophages, IL-1a HTRF, actives lie on both sides, screened at 100 nM (by protocol), cells primed 5 h with Pam3CSK4 first
# Method in brief: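 Using IL-1a HTRF as read-out, the screen measured release from RAW264.7 cells after 48h siRNA knockdown (100 nM), 5 h Pam3CSK4 priming and 24 h cytosolic LipidA. Values were expressed relative to negative-control wells as robust z-scores.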
row,Sequence,z-score
1,CGGAAAAUUUGUUCCUGACTT against Rbm12b2,1.44
2,CGACCAUCUUUACUUUAUCTT against Cilk1,1.61
3,GACUGAACAGAUCUACUCUTT against Klra7,-0.413
4,GGUCAUGGUUAUUUUGUUATT against Plekhg2,0.929
5,GGAAGUCCUUGCAUUCCUCTT against Dlec1,0.816
6,GCCUGUUCGGUGUUCAACUTT against Etv3,0.808
7,GCUUUAUGGAUCUACCAAATT against Fbxl3,1.81
8,CCUGAGUCUCGGUUCACAATT against Kif12,-2.13 (active)
9,GGAAGAGGACAACCAGCUCTT against Cd82,0.59
10,CCCACUGAUGCUAUUUCUATT against Rad1,-2.57 (active)
11,GGAGUUCCUCAAGAAUUUUTT against Arpc4,-1.39
12,CCCACUGAUGAUUACGUUCTT against Irf5,-0.247
13,GGAGACCAAAAUUUCUUGGTT against Sox9,0.0192
14,GCUGGAUGUGAAAAGAGCGTT against Aktip,-0.00618
15,GCAGAGCUAGCUGAAUUGCTT against Urb2,-0.156
16,GCAUGAGUAUUCCAAGGAGTT against Arhgef7,-2.36 (active)
17,GCAGCUUAGUGAUUUGAAATT against Tex21,-1.24
18,GGAGAAUGGAAAGUAUGGGTT against D1Pas1,-1.99
19,GGAGACGAAUCCUUUCAGUTT against Mis12,0.476
20,GCCAGGAUCCAUCAAUUCCTT against Olfr376,-1.84
21,GGAAAGUGACUGCAUGUUCTT against Pgp,-1.3
22,GCCUGUUAAUAUGCUGUAATT against Gpr83,-0.0705

row,Sequence,z-score
1,CGGCAUCCAGUCUCAGAUGTT against Coch,1.88
2,GCUGGAAUAUAGGAAUGUCTT against Pex11g,-0.0512
3,GGCUGAAAAGAAAAACAGATT against Rgs5,-0.378
4,GGUAGGAUGAGUUGAAGAGTT against AF366264,0.0631
5,CCCUAGGGUGAUGAAGCAUTT against Ckmt2,-0.984
6,GGUCAUCCUUUUUCAGUACTT against Lhx6,2.28 (active)
7,CGGUGAUCAAAGAUAAGAATT against Zkscan5,-0.936
8,GGGCAAUGAAUGACAUUGGTT against Gabrd,-0.368
9,GGAUGAAGAGCAUAACAGUTT against Sft2d2,-0.95
10,GAGCUGUGAAUGCCUGUGGTT against Lyz2,-2.33 (active)
11,GGAAGGAAGCUAAAAAACGTT against Gnl3,2.24 (active)
12,CGAAGUGACAAUAAAUCAGTT against Snapc5,-0.0661
13,GGCGACAUAUUUUUCAAACTT against Fmn1,-0.506
14,GGACCAAGGAUGUUCGCUUTT against Cnr2,1.14
15,GGAGGCUGAGUAUUGGCUUTT against Pi4k2b,-1.06
16,GGACUUUGAAAAAGAUGCATT against Fkbp7,1.21
17,GGAGGUAAAUGAAAAAUCUTT against Nop56,0.611
18,GGAGUAGCUGUUCUAAUUGTT against Scamp5,-1.65
19,GGAUUGUGGGUUUAUAUAATT against Olfr835,0.274
20,GGCUAUUGCUGACCUCAGATT against Pidd1,-2.73 (active)
21,GCAAUGUUCUCCGUAAACATT against Acss2,1.15
22,GCAACAUCCAGGCUUGCCUTT against Tmem107,-0.874

row,Sequence,z-score
1,GGGCAGAGGCAUUUCUGUATT against Psg23,1.76
2,GGGAGUGAGUUCUGGAGUGTT against Capn2,0.815
3,GCUGUUCUAUCAGACCUUUTT against Cyp2b10,-0.236
4,GCGUAUACCAUGCAGAUAUTT against Sigmar1,1.05
5,GCUUGUGCUGAAUUACACCTT against Vps35,2.11 (active)
6,GGUCUACUUCUUUUUUACGTT against Sema4d,0.467
7,CCGAAGUGCCAUGCCAUUUTT against Pdlim1,0.399
8,GGAAUCUAGAAGAAUCAUUTT against Gnao1,-0.42
9,GGAGGUAGAAAUAAAUACUTT against Sva,2.01 (active)
10,GGCAUCUUGGAGGAUUUGCTT against Cyrib,0.719
11,CGGUGGAAUUCGUUAGAAGTT against Ireb2,-0.183
12,CACUGAACAGAUCAGAGCATT against Fam189b,-2.44 (active)
13,GGAAGAUACUGUGGUUUAUTT against Agbl3,2.29 (active)
14,GGGUUAAACCACAUAUCCATT against Spata9,-1.06
15,GGAGAAAAUUGUCAAGAAGTT against Ift122,-0.824
16,GCCUGUAAGGAGAAUCAGCTT against Car4,0.684
17,GCCAGUGUUGGUUAUAAAATT against Isg15,0.673
18,GGUCUUGCUGAUCAACAACTT against Adgrb2,2.53 (active)
19,GCCUUUGUACAAUGACUAUTT against Prpf38a,-0.127
20,GGGAUUUGUAUGAUGAUAATT against Sf3a3,-1.79
21,GCAUGAAGAGCUAAUGCUATT against Eprs,-0.364
22,CCAUGUCCUAACCUGAAACTT against Zic5,0.372

row,Sequence,z-score
1,GGAGGCAUACAUGACAAAATT against Cop1,0.953
2,GGAUCCUCUUCUAUCUUUATT against Pycr1,-1.27
3,CGGCUAAAUGCAAGUAAAGTT against Rgma,-1.07
4,GCAUUUCUACUGGAUUGUGTT against Luc7l2,0.0609
5,GGAUUAUCCUGGCUUGUUGTT against Rdh12,-0.962
6,CGUAGAUGUCCUAGAAUUGTT against Rundc1,1.37
7,GCGGAUUAACCUCUGUGGCTT against Igfl3,0.244
8,GGCACACUCACUCCUUUGATT against Mis18bp1,0.145
9,GCUCAACCUAACUUUGUGGTT against Ccdc3,0.421
10,CCUGAUACUAACAAGGAAATT against Afmid,-0.625
11,GGAUCACUGACUUUGAAUUTT against Mob2,-0.654
12,GGUGGAAGCACUCAAUAAGTT against Pik3cb,-1.24
13,CCAUUGUACAGAAAAACACTT against Abhd18,0.41
14,GAAGGCCAAUGAUCGGGAGTT against Neurog3,-2.1 (active)
15,GGAGCAGAUAAUGUACAUATT against Cep112,2.32 (active)
16,GGAGCUGAAGCCAUUCAACTT against Gpx6,2.08 (active)
17,GGUAUACACAUGAAAACCATT against Ccdc137,-0.548
18,GCUUCUGGUUUUCGGCUAUTT against Sfswap,0.427
19,CCCAAAUCCUACGAAGCCUTT against Tanc1,-1.9
20,UUAUGCUGACCUCUAUCUUTT against Akr1c19,2.33 (active)
21,GCUCCUGGUCUCAUUUACATT against Taf9b,-0.386
22,GCAGUAGAUCCUGAUUUUGTT against Cdh12,-0.382

row,Sequence,z-score
1,GGACUCGUUCCACUAUCAUTT against Naa20,0.33
2,GCAACAAUGAGAGACCACATT against Htr5a,3.27 (active)
3,CGAAAACAAUUACGUCUAUTT against Rfwd3,1.15
4,CCAUUCUACACUUUUCCACTT against Krtap1-5,-0.909
5,GGUUGUUUAUGCUUUCUCUTT against Arhgap32,-0.766
6,GCCCGAUAUUAUAACGGUGTT against Eomes,2.97 (active)
7,GUAUUGGAUACGAAGCAGATT against Defb2,-0.154
8,CGAUGACAUCAGGAUUGUUTT against Adgrg7,-0.124
9,GGUACAGACCUUUGAAAUATT against Apobec2,-0.125
10,GGGUAACUAUUGGACUAACTT against Gabrq,-0.262
11,CCCAUAGCUAAUGAACCAATT against Sntg2,-0.604
12,GGCCUUUUUUCUAUAUCUATT against Galnt3,-0.637
13,GGUCCAGUGAAAUAAUAUCTT against Orc3,0.774
14,GCUUGAUUUUUGACAGAGATT against Mdh1b,1.48
15,GGACGGUGACCUGUAUGAUTT against Cpxm1,-2.4 (active)
16,GCCAUCAUCUUUGUUUAGUTT against Gm4952,-0.684
17,GGAGAAGUCAUUGUUUUUGTT against Klhdc2,-0.493
18,CGACUAAGGAUGAAAAGCATT against Apbb1ip,-3.04 (active)
19,GGUGGCCGUGAAGAAGAUCTT against Mapk4,-0.902
20,GGAAAAAUUUAGACAGCACTT against Csrp2,0.132
